Results: PubChem BioAssay (NCI)
This is part of a sample that, as a whole, favours compounds with a hit. Of some 83,000 tested, about 20% had one in any assay.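 Activity criterion: percent growth below 10, measured after cells in 96-well plates were exposed to a single compound concentration for 48 hours.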 Unmarked numbers belong to inactive results. Active and inactive are the calls of the source.

Legend:
Test in all cases: NCI-60 one-dose screen, 48 h (100 = growth as untreated, 0 = no growth, -100 = all killed)
Settings in all cases: 10 µM unless noted
[1] = system: NCI-H23 lung
[2] = system: NCI-H226 lung
[3] = system: NCI-H322M lung
[4] = system: HOP-62 NSCLC
[5] = system: NCI-H460 lung
[6] = system: HOP-92 NSCLC
[7] = system: NCI-H522 lung
[8] = system: A549/ATCC NSCLC
[9] = system: 786-0 renal
[10] = system: COLO 205 colon

Row | Structure (SMILES) | growth [1] | growth [2] | growth [3] | growth [4] | growth [5] | growth [6] | growth [7] | growth [8] | growth [9] | growth [10]
1 | COc1cc(N2C(=O)c3nccnc3C2=O)cc(OC)c1OC | 99.6% | 114% | 99.7% | 95.9% | 111% | 89.9% | 95.2% | 105% | 97.1% | 111%
2 | Cc1nc2c(c(N3CCCc4ccccc43)n1)CCC2 | 25.5% | 10.9% | 54.5% | 4.68% (active) | 3.12% (active) | 0.664% (active) | -18.6% (active) | 2.98% (active) | 10.1% | -59.5% (active)
3 | N#CC1=C(/N=C/c2ccccc2)Oc2c(ccc3ccccc23)C1c1ccccc1 (configuration not stated) | 28.6% | 52.9% | 45.6% | 21.1% | 11.6% | 50.4% | -4.7% (active) | 21% | 23.2% | -23.2% (active)
4 | COc1cccc2c1C(=O)c1c(O)c3c(c(O)c1C2=O)CC(O)(/C(C)=N/NC(=O)CCCCC(=O)N/N=C(\C)C1(O)Cc2c(O)c4c(c(O)c2C(OC2CC(N)C(O)C(C)O2)C1)C(=O)c1c(OC)cccc1C4=O)CC3OC1CC(N)C(O)C(C)O1 (configuration not stated) | -31.9% [5 µM] (active) | -56.1% [5 µM] (active) | -10.2% [5 µM] (active) | -1.23% [5 µM] (active) | -10.2% [5 µM] (active) | -50.7% [5 µM] (active) | -57.7% [5 µM] (active) | -22% [5 µM] (active) | 4.75% [5 µM] (active) | -91.9% [5 µM] (active)
5 | O=C(COc1ccc(/C=C2\Oc3ccccc3C2=O)cc1)c1ccc(Cl)cc1 | 107% | 92.4% | 126% | 91.1% | 115% | 88% | 96.1% | 112% | 91% | 108%
6 | N#Cc1c(-c2ccccc2)cc(-c2ccc(Nc3nc(Nc4ccc(F)cc4)nc(Nc4ccc(F)cc4)n3)cc2)nc1N | 72.9% | 101% | 96.2% | 80.5% | 104% | 46.8% | 89% | 86.2% | 83.9% | 81.9%
7 | Cc1nn(-c2ccccc2)c(Oc2ccc(Cl)cc2)c1/C=N\N=c1/sc2ccccc2n1C | 88.9% | 84.3% | 83.8% | 86.7% | 85% | 71.9% | 68% | 86.1% | 96.3% | 93%
8 | CCN(CC)S(=O)(=O)c1cccc(-c2ccc3c(NC(=O)C4CC4)n[nH]c3c2)c1 | 28.5% [6.25 µM] | 26.5% [6.25 µM] | 55.6% [6.25 µM] | 18.5% [6.25 µM] | 12.3% [6.25 µM] | 41.3% [6.25 µM] | -17% [6.25 µM] (active) | 21.2% [6.25 µM] | 18.1% [6.25 µM] | 3.94% [6.25 µM] (active)
9 | CCOc1ccccc1-c1cc(-c2cccs2)c(C#N)c(=O)[nH]1 | 86.1% | 90.9% | 83.9% | 81.5% | 93.8% | 64.7% | 75.5% | 91.2% | 92.1% | 114%
10 | CC1=CN2C(=O)C3C4=C(CCCC4)SC3N=C2CN1c1c(C)cccc1C (configuration not stated) | 91.1% | 71% | 109% | 82.5% | 76.6% | 55.2% | 77.4% | 82.4% | 75.9% | 110%
11 | Cn1c(I)c(C#C[Si](C)(C)C)c(=O)n(C(=O)c2ccccc2)c1=O | 51.7% | 79.6% | 94.9% | 59.1% | 55.4% | -27.1% (active) | -66.2% (active) | 80% | -66.6% (active) | -7.64% (active)
12 | Cc1ccc(/C=C/c2c(C(=O)/C=C/c3ccc(Cl)cc3)c(C)nc3ccccc23)cc1 | 2.79% (active) | -30.4% (active) | 51.7% | 3.89% (active) | -73.9% (active) | 0.669% (active) | 5.16% (active) | 78.8% | -17.5% (active) | 6.99% (active)
13 | C[n+]1cccc(CC(=O)NO)c1 | 102% | 89.3% | 97.2% | 92.7% | 101% | 82.5% | 84.6% |  | 106% | 
14 | CN(C)CCCn1c(=O)c2ccccc2c2ccccc21 | 76.8% | 87.6% | 98.5% | 80.1% | 66.5% | 45.5% | 53.1% |  | 68.4% | 55%
15 | N#CC1=C(NC=O)Oc2c(ccc3ccccc23)C1c1ccccc1 (configuration not stated) | 38.5% | 62.6% | 75.4% | 21.1% | 19.9% | 42.6% | -2.8% (active) | 36.3% | 22% | 96.4%
16 | N[C@@H](CCCCNCC(=O)O)C(=O)O | 95.1% | 98.4% | 110% | 101% | 103% | 64.5% | 96.3% | 101% | 97.2% | 111%
17 | COc1cccc(-c2nn(-c3ccccc3)cc2-c2ccnc(NCCNC(=O)c3ccccc3)c2)c1 | 61.4% | 70.4% | 109% | 60.7% | 63.7% | 52.8% | 56.7% | 41.8% | 54.4% | 62.6%
18 | COc1ccc(OC)c2c1[nH]c(=O)c1c3ncccc3cn21 | 34.4% | 32.2% | 48.5% | 31.7% | -3.99% (active) | 57.4% | 29.7% |  | 34.7% | 22.8%
19 | O=C1Nc2ccccc2/C1=C/c1cn(C(=O)c2ccc(Cl)cc2)c2ccccc12 | 90.8% | 92.3% | 127% | 111% | 107% | 99.3% | 85.6% |  | 111% | 58.2%
20 | Cc1ccc2[nH]c(=O)c3c(c2c1)OC(N)=C(C#N)C31c2cc(Br)ccc2-c2ccc(Br)cc21 | 59.1% | 58.7% | 75.3% | 69% | 40.5% | 42.7% | 74.2% |  | 46.4% | 30.2%
21 | CCOC(=O)c1c(/C=C/C(=O)O)nc2ccccc2c1/C=C/c1ccccc1 | 50.3% | 53.8% | 72.7% | 63.3% | 28.5% | 60.1% | 40.9% | 70.7% | 54.9% | 84%
22 | N#Cc1c2c(nn(-c3ccccc3)c1=O)C(O)=C([N+](=O)[O-])C(c1ccccc1)C2 (configuration not stated) | 86% | 102% | 93.1% | 78.3% | 91.6% | 76% | 77.8% |  | 58% | 99.4%
23 | COc1cc(C2CC(=O)Nc3c2c(C)nn3-c2nc3ccccc3[nH]2)cc2c1OCC(=O)N2 (configuration not stated) | 74.6% | 76.2% | 94% | 80.8% | 67.1% | 56.9% | 71.4% | 66.8% | 58.5% | 79.2%
24 | O=C(O)c1ccc2c(c1)CCC2 | 108% | 104% | 106% | 114% | 115% | 117% | 104% |  | 105% | 
25 | COc1ccc2c(c1)C(=O)/C(=C/c1cccc(OCC(=O)Nc3nc(C)c(C)s3)c1)O2 | -38.6% (active) | 71.8% | 122% | 94.8% | 158% | -74.8% (active) | -72.4% (active) |  | -17.2% (active) | -59.1% (active)
26 | CC(C)(C)OC(=O)Nc1ccc2c(c1)C(NC(=O)Nc1cccc(C#N)c1)CC(C)(C)O2 (configuration not stated) | 41% | 48.4% | 73.6% | 45.8% | 25.9% | 39.1% | 33.7% |  | 50.8% | 
27 | C[C@H](NC(=O)[C@@H]1CSSC[C@@H](NC(=O)c2nc3ccccc3cc2O)C(=O)NCC(=O)N1C)c1ccccc1 | 38.6% | 60.5% | 76.7% | 66.6% | 6.55% (active) | 51.6% | 24.7% |  | -37.2% (active) | -63.7% (active)
